Laboratory results reported in PubChem BioAssay AID1159580 (chemical genetic matrix, 2015).
Several values for one entry are separate records, joined by “and”; a condition that tells them apart may be missing. Equal values may be shown once. Among all 5,500 compounds or so, about 2,000 (36%) were called active. Inconclusive results (about 18%) are left out. Rule as the data show it: active = normalized growth mostly below about 0.91 (no sharp cut-off); inconclusive = no clear call, values can overlap the other calls; inactive = mostly above about 0.92. The list shows a part of the results.

Assay: chemical genetic growth profiling, strain panel (AID 1159580);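 also: tested at 20 µM; growth read once vehicle control cultures reached saturation at 30 °C; 1 = growth at the plate median or of vehicle wells; lower values mean less growth of the strain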
Conditions: S. cerevisiae deletion strains, growth OD
[1] = locus YAR019C, strain CDC15, stronger effect = lower value
[2] = locus YBL105C, strain PKC1, stronger effect = lower value
[3] = locus YBR135W, strain CKS1, stronger effect = lower value
[4] = locus YBR136W, strain MEC1, stronger effect = lower value
[5] = locus YBR160W, strain CDC28, stronger effect = lower value
[6] = locus YDL017W, strain CDC7, stronger effect = lower value
[7] = locus YDL028C, strain MPS1, stronger effect = lower value
[8] = locus YDL101C, strain DUN1, stronger effect = lower value
[9] = locus YDL108W, strain KIN28, stronger effect = lower value
[10] = locus YDL132W, strain cdc53, stronger effect = lower value
[11] = locus YDL214C, strain PRR2, stronger effect = lower value
[12] = locus YDR052C, strain DBF4, stronger effect = lower value
[13] = locus YDR054C, strain cdc34, stronger effect = lower value
[14] = locus YDR226W, strain ADK1, stronger effect = lower value
[15] = locus YDR477W, strain SNF1, stronger effect = lower value
[16] = locus YER123W, strain YCK3, stronger effect = lower value
[17] = locus YER133W, strain GLC7, stronger effect = lower value
[18] = locus YFL009W, strain cdc4, stronger effect = lower value
[19] = locus YFL029C, strain CAK1, stronger effect = lower value
[20] = locus YFR003C, strain YPI1, stronger effect = lower value
[21] = locus YFR019W, strain FAB1, stronger effect = lower value
[22] = locus YFR028C, strain CDC14, stronger effect = lower value
[23] = locus YGR040W, strain KSS1, stronger effect = lower value
[24] = locus YGR052W, strain FMP48, stronger effect = lower value
[25] = locus YGR092W, strain DBF2, stronger effect = lower value
[26] = locus YHR030C, strain SLT2, stronger effect = lower value
[27] = locus YHR079C, strain IRE1, stronger effect = lower value
[28] = locus YHR082C, strain KSP1, stronger effect = lower value
[29] = locus YHR205W, strain SCH9, stronger effect = lower value
[30] = locus YIL147C, strain SLN1, stronger effect = lower value
[31] = locus YJL095W, strain BCK1, stronger effect = lower value
[32] = locus YJL128C, strain PBS2, stronger effect = lower value
[33] = locus YJL157C, strain FAR1, stronger effect = lower value
[34] = locus YJR016C, strain ILV3, stronger effect = lower value
[35] = locus YJR066W, strain TOR1 (second series), stronger effect = lower value
[36] = locus YJR066W, strain TOR1, stronger effect = lower value
[37] = locus YKL048C, strain ELM1, stronger effect = lower value
[38] = locus YKL067W, strain YNK1, stronger effect = lower value
[39] = locus YKL101W, strain HSL1, stronger effect = lower value
[40] = locus YKL193C, strain SDS22, stronger effect = lower value
[41] = locus YKL203C, strain TOR2, stronger effect = lower value
[42] = locus YLR113W, strain HOG1, stronger effect = lower value
[43] = locus YLR133W, strain CKI1, stronger effect = lower value
[44] = locus YLR403W, strain SFP1, stronger effect = lower value
[45] = locus YML070W, strain DAK1, stronger effect = lower value
[46] = locus YMR001C, strain CDC5, stronger effect = lower value
[47] = locus YMR205C, strain PFK2 (second series), stronger effect = lower value
[48] = locus YMR277W, strain FCP1, stronger effect = lower value
[49] = locus YNL006W, strain LST8, stronger effect = lower value
[50] = locus YNL020C, strain ARK1, stronger effect = lower value
[51] = locus YNL161W, strain CBK1, stronger effect = lower value
[52] = locus YNL183C, strain NPR1, stronger effect = lower value
[53] = locus YNL207W, strain RIO2, stronger effect = lower value
[54] = locus YNL222W, strain SSU72, stronger effect = lower value
[55] = locus YNL307C, strain MCK1 (second series), stronger effect = lower value
[56] = locus YOL078W, strain AVO1, stronger effect = lower value
[57] = locus YOL136C, strain PFK27, stronger effect = lower value
[58] = locus YOR061W, strain CKA2, stronger effect = lower value
[59] = locus YOR119C, strain RIO1, stronger effect = lower value
[60] = locus YOR231W, strain MKK1, stronger effect = lower value
[61] = locus YOR329C, strain SCD5, stronger effect = lower value
[62] = locus YPL031C, strain PHO85, stronger effect = lower value
[63] = locus YPL153C, strain RAD53, stronger effect = lower value
[64] = locus YPL204W, strain HRR25, stronger effect = lower value
[65] = locus YPL209C, strain IPL1, stronger effect = lower value
[66] = locus YPL256C, strain CLN2, stronger effect = lower value
[67] = locus YPR025C, strain CCL1, stronger effect = lower value
[68] = locus YPR106W, strain ISR1, stronger effect = lower value
[69] = locus YPR111W, strain DBF20, stronger effect = lower value
[70] = strain NNK1, stronger effect = lower value
[71] = strain TSCII, stronger effect = lower value

Measured: normalized growth

CCCc1nc(-c2ccccn2)[nH]c(=O)c1CC1CC1
0.948 (inactive) and 0.899 (active): [8]
inactive: [1] 0.947 | [2] 0.955 | [3] 0.955 | [4] 0.952 | [5] 0.96 | [6] 0.956 | [7] 0.937 | [9] 0.956 | [10] 0.948 | [11] 0.944 | [12] 0.962 | [13] 0.93 | [14] 0.954 | [15] 0.945 | [16] 0.903 | [17] 0.952 | [18] 0.942 | [19] 0.935 | [20] 0.958 | [21] 0.968 | [22] 0.96 | [23] 0.936 | [24] 1.01 | [25] 0.865 | [27] 0.853 | [28] 0.968 | [29] 0.98 | [30] 0.945 | [31] 0.915 | [32] 0.96 | [33] 0.928 | [34] 0.953 | locus YJR043C, strain POL32, stronger effect = lower value 0.923 | [35] 0.849 | [36] 0.887 | [37] 0.956 | [38] 0.954 | [39] 0.933 | [40] 0.952 | [41] 0.98 | locus YLR058C, strain SHM2 (second series), stronger effect = lower value 0.938 | [42] 0.88 | [43] 0.938 | [44] 0.94 | [45] 0.959 | [46] 0.949 | [47] 0.939 | [48] 0.953 | [49] 0.966 | [50] 0.937 | [51] 0.957 | [52] 0.93 | [53] 0.94 | [54] 0.959 | [55] 0.937 | locus YNL322C, strain KRE1, stronger effect = lower value 0.975 | [56] 0.951 | [57] 0.959 | [58] 0.925 | [59] 0.937 | [60] 0.881 | [61] 0.952 | [62] 0.941 | [63] 0.926 | [64] 0.927 | [65] 0.958 | [66] 0.9 | [67] 0.949 | [68] 0.979 | [69] 0.973 | [70] 0.962 | [71] 0.949
0.292 (active) and 0.919 (inactive): [26]
active: locus YAL013W, strain DEP1, stronger effect = lower value 0.861 | locus YBR229C, strain ROT2, stronger effect = lower value 0.727 | locus YDL134C, strain PPH21, stronger effect = lower value 0.862 | locus YEL061C, strain CIN8, stronger effect = lower value 0.611 | locus YGR078C, strain PAC10, stronger effect = lower value 0.842 | locus YGR229C, strain SMI1, stronger effect = lower value 0.886 | locus YHR087W, strain rtc3, stronger effect = lower value 0.754 | locus YJL187C, strain SWE1, stronger effect = lower value 0.829 | locus YJR075W, strain HOC1, stronger effect = lower value 0.879 | locus YKL190W, strain CNB1, stronger effect = lower value 0.698 | locus YLR039C, strain RIC1, stronger effect = lower value 0.489 | locus YLR085C, strain ARP6, stronger effect = lower value 0.218 | locus YLR262C, strain YPT6, stronger effect = lower value 0.757 | locus YML094W, strain GIM5, stronger effect = lower value 0.534 | locus YMR219W, strain ESC1, stronger effect = lower value 0.916 | locus YMR263W, strain SAP30, stronger effect = lower value 0.889 | locus YMR307W, strain GAS1, stronger effect = lower value 0.386 | locus YNL128W, strain TEP1, stronger effect = lower value 0.869 | locus YNL153C, strain GIM3, stronger effect = lower value 0.84 | locus YNL298W, strain CLA4 (second series), stronger effect = lower value 0.601 | locus YNR030W, strain Alg12, stronger effect = lower value 0.498 | locus YPL055C, strain LGE1, stronger effect = lower value 0.738 | locus YPL241C, strain CIN2, stronger effect = lower value 0.648 | locus YPR135W, strain CTF4, stronger effect = lower value 0.413

C=CCc1c(CCC)nc(-c2ccccn2)[nH]c1=O
inactive: [1] 0.931 | [2] 0.945 | [3] 0.95 | [4] 0.933 | [5] 0.947 | [6] 0.931 | [7] 0.931 | [8] 0.945 | [9] 0.937 | [10] 0.936 | [11] 0.893 | [12] 0.955 | [13] 0.916 | [14] 0.94 | [15] 0.891 | [16] 0.772 | [17] 0.912 | [18] 0.928 | [19] 0.92 | [20] 0.952 | [21] 0.939 | [22] 0.945 | [23] 0.893 | [24] 0.904 | [25] 0.752 | [26] 0.875 | [27] 0.701 | [28] 0.883 | [29] 0.983 | [30] 0.931 | [31] 0.784 | [32] 0.96 | [33] 0.867 | [34] 0.94 | [35] 0.767 | [36] 0.748 | [37] 0.966 | [38] 0.902 | [39] 0.896 | [40] 0.936 | [41] 0.926 | [43] 0.886 | [44] 0.892 | [45] 0.884 | [46] 0.937 | [47] 0.901 | [48] 0.944 | [49] 0.943 | [50] 0.877 | [51] 0.945 | [52] 0.825 | [53] 0.924 | [54] 0.945 | [55] 0.84 | [56] 0.933 | [57] 0.883 | [58] 0.877 | [59] 0.905 | [60] 0.73 | [61] 0.941 | [62] 0.891 | [63] 0.864 | [64] 0.856 | [65] 0.94 | [67] 0.945 | [68] 0.944 | [69] 0.954 | [70] 0.945 | [71] 0.929
active: [42] 0.733 | [66] 0.823
